Screening results as filed in PubChem.
An excerpt weighted towards active compounds, which were near 11% of everything screened.
HTT cytoprotect – cytoprotection in Huntington HTT-Q103 PC12 cell model. 230,000 compounds, 0.14% hits. PC12 HTT-Q103 induced, cytoprotection, ATP luminescence, 40 h. Potency, µM (top dose mostly 56.4 µM), for inactives: cytoprotection (ATP increase), hits mostly activators; note: potency is the fitted concentration of half-maximal effect; % of control where 0% means no effect; nearly all actives have a fitted effect of over 45% in size
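Stable PC12 Q103-GFP cells in serum-supplemented, phenol red-free DMEM; induction by tebufenozide at 100 nM final; compound dose series; cell viability quantified luminescently from ATP.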
HTT aggregate – mutant huntingtin aggregation inhibition; Potency, µM (doses to about 46.1 µM), for inactives: at the top dose activity change, negative = inhibition, most hits filed as inhibitors; PC12 HttQ103-GFP aggregates, Acumen cytometry, 40 h; 220,000 compounds, 1.1% hits; note: potency is the fitted concentration of half-maximal effect; % is set by controls: 0 for no effect and ±100 for the full control effect; nearly all actives have a fitted effect of over 60% in size
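Steps: seed 1500 PC12 HTTQ103-GFP cells/well; add tebufenozide, 100 nM final; add compound titration; add ATPLite reagent; quantify GFP aggregates by laser scanning cytometry.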
ALDH1A1 block – inhibitors of human aldehyde dehydrogenase 1A1; 220,000 compounds, 7.3% hits; AID 1030; Purified ALDH1A1, NADH fluorescence, propionaldehyde substrate; P00352; Potency, µM (top dose mostly 75.3 µM), inactives show at the top dose activity, negative = inhibition, hits mostly inhibitors; active = well fitted inhibition curve with a large enough effect, not every such curve was filed as active; inconclusive = small, poorly fitted or top-dose-only effect, or another doubt; inactive = no such curve, though single readings can be large or run the other way;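 note: potency is the fitted concentration of half-maximal effect; plate controls were no enzyme wells and a reference inhibitor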
Target sequence (P00352 whole entry, looked up): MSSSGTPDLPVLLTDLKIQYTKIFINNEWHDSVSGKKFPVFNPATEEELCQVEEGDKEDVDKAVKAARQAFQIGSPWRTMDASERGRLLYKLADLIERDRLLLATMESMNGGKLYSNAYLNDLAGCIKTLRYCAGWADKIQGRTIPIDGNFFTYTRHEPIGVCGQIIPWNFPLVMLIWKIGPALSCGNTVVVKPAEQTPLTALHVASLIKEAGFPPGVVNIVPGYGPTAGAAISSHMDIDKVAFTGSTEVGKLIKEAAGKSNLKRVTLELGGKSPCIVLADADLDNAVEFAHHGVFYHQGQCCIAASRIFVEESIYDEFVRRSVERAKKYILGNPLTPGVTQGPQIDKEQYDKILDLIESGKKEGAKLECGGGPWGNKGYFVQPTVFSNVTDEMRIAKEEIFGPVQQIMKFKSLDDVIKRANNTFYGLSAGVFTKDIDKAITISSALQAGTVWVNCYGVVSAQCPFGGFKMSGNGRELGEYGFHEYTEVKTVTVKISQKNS
PNC assembly inh – blocks assembly of the perinucleolar compartment. PC3M PTB-GFP, PNC prevalence imaging, 16 h; hits give low values. activity change (PNC), negative = inhibition, % at 10 µM. 140,000 compounds, 3.1% hits;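 active = readout at or below -70, meaning at least 70% loss of cells showing the perinucleolar compartment, a nuclear body marking cancer cells; inconclusive = readout between -30 and a set limit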;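 note: plate controls were DMSO wells for no effect and camptothecin positive control wells for full effect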
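Compounds are pinned in duplicate onto adhered PC3M cells stably expressing GFP-tagged PTB and incubated 16 h at 37 C. Cells are then fixed, nuclei stained with Hoechst, and PNC-positive cells counted.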
CBFb-RUNX1 inh – inhibitors of human CBF-beta and RUNX1 interaction. Q01196+Q13951. AlphaScreen CBFb-His/RUNX1-biotin binding, biochemical. Potency, µM (highest dose often 59.8 µM), for the others: top-dose activity, negative = inhibition, actives largely listed as inhibitors. 230,000 tested, under 10 active. AID 1477; note: % of control where 0% means no effect
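Proteins preincubated together for 20 min at RT before compound addition; 15 min later, nickel and streptavidin beads were added and left 90 min prior to AlphaScreen measurement.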
HPGD block – blocks human HPGD enzyme activity. P15428. Potency, µM, for inactives: at the top dose activity change, negative = inhibition, hits mostly inhibitors. 150,000 compounds, 4.3% hits. purified HPGD, NADH fluorescence kinetic, PGE2 substrate; active = well fitted inhibition curve with a large enough effect, not every such curve was filed as active; inconclusive = small, poorly fitted or top-dose-only effect, or another doubt; inactive = no such curve, though single readings can be large or run the other way; note: potency is the fitted concentration of half-maximal effect; % is set by controls: 0 for no effect and ±100 for the full control effect
Target sequence (P15428 whole entry, looked up): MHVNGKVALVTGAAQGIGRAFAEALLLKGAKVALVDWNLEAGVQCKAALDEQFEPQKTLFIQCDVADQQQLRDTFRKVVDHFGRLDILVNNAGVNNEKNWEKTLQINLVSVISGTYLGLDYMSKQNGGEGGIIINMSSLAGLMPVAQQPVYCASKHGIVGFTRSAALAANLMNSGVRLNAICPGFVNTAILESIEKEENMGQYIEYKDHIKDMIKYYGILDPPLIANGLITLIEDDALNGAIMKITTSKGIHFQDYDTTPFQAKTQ
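NADH formation kinetics: reaction with 30 uM PGE2 and 1 mM NAD+ (final), 20 nM enzyme, Tris-HCl pH 8 with Tween 20, after 15 min compound preincubation at room temperature. Fluorescence change, last versus first of five reads.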
An asterisk follows results filed as active; ? = inconclusive; · = no result given; ! = not confirmed by another sample; [ ] = dose if it differs, or a comment. Unless noted, calls come from the whole dose curve; as a rule, active = well fitted curve in the direction sought with a large enough effect; inconclusive = small, poorly fitted or top-dose-only effect, or another doubt; inactive = no such curve, though single readings can be large; an effect the other way counts as inactive or inconclusive.

SMILES	HTT cytoprotect	HTT aggregate	ALDH1A1 block	PNC assembly inh	CBFb-RUNX1 inh	HPGD block
NC(=O)CNC(=O)[C@@H]1CC2(CC(c3ccc(Cl)cc3)=NO2)CN1C(=O)c1ccccc1 (some centres not stated)	30%	27%	28µM*	-24	-3%	-19%
Cc1ccc(C(=O)Nc2ccccc2C(N)=O)o1	-23%	1%	3%	44	-2%	-4%
O=C(Nc1nc(-c2ccccc2)cs1)c1ccccc1NS(=O)(=O)c1ccc(F)cc1	-72%[10 µM]	1.8µM*	?	0	-8%	?
O=c1c2ccccc2nc(-c2ccccc2)n1Cc1ccccc1	·	9%	16µM*	?	6%	-8%
O=S1(=O)C2CC3C=CC2(O3)C(O)C(Cc2ccccc2)N1Cc1cccc(F)c1 (configuration not stated)	·	·	·	·	7%	·
Oc1[nH]c2ccc(Br)cc2c1N=NC(=S)NCC1CCCO1 (configuration not stated)	-11%[10 µM]	-22%[9.22 µM]	·	·	-18%	·
COc1ccc(/C=N/N2CCOCC2)cc1COc1ccc(Cl)cc1	16%[10 µM]	19%	3%	-111*	-4%	-8%
O=C(O)CSc1ncnc2scc(-c3ccc(Br)cc3)c12	0%[10 µM]	0%[9.22 µM]	·	·	11%	·
COc1ccc(C(=O)CNc2ccccc2CO)cc1	-41%	-12%	14µM*	·	-6%	·
CCCCN(CCCC)CC(O)c1cc(Cl)cc2c1-c1ccc(Cl)cc1/C2=C/c1ccc(Cl)cc1 (configuration not stated)	10%	7%	·	·	·	·
COc1cc(/C=N/S(=O)(=O)CCc2ccccc2)ccc1O	22%[10 µM]	-29%	28µM*	58	6%	-12%
Cc1ccc(C)c(Cc2c(C)nc3c(C(=O)N4CCOCC4)cnn3c2C)c1	-3%[0.074 µM]	-14%	?	?	3%	?
CS(=O)(=O)Nc1cccc(-c2nccc(Nc3ccc(F)cc3)n2)c1	-44%	·	4%	·	·	·
Cc1occc1C(=O)NCc1cccs1	-12%	-7%	6%	7	3%	?
CC(=O)Nc1c(C(=O)N2CCCCCC2)cnn1-c1ccccc1Cl	-12%[10 µM]	-1%	3%	121	4%	14µM*
O=C(NC(=S)Nc1ccc(S(=O)(=O)Nc2nccs2)cc1)c1ccccc1F	7%	13%	2µM*	·	-10%	·
Cc1ccn(C(=O)c2ccc(NC(=O)CC(C)C)cc2)n1	-16%	4%[9.22 µM]	2%	·	4%	·
O=C(c1cccc(F)c1)N1CCC2(CCCN(c3ccccc3)C2)CC1	-63%	·	-10%	·	·	-11%
CCCOc1ccc(CSc2nc3ccccc3[nH]2)cc1	-87%	7.9µM*	9%	74	-1%	-20%
COc1cc([N+](=O)[O-])ccc1NC(=O)CC(C)C	·	6%	?	-21	4%	-6%
CCOC(=O)N/N=C(\C)c1ccccc1OC(F)F	·	-6%	15%	4	-1%	-10%
COc1cccc(/C=C/C2=CC3(C)CC2(C)C(c2cccc(OC)c2)CC3=O)c1 (configuration not stated)	?	·	1%[13.5 µM]	·	2%[13.1 µM]	·
COc1ccccc1C1=Nn2c(COc3ccccc3)nnc2SC1	-9%	14%	14µM*	·	0%	·
COC(=O)c1ccc(CSc2nc(N3CCOCC3)c3c(c2C#N)CC(C)(C)OC3)o1	-12%	-12%[9.22 µM]	1.3µM*	?	3%	-13%
Cc1cc(C)c2c(N)c(C(=O)N3CCc4ccccc4C3)sc2n1	-5%[10 µM]	-10%[9.22 µM]	?	·	9%	·
SMILES	HTT cytoprotect	HTT aggregate	ALDH1A1 block	PNC assembly inh	CBFb-RUNX1 inh	HPGD block
Cc1cc(=O)cc2oc3cc(N)c(-c4c(C)cc(O)cc4O)c(C)c3nc1-2	-18%[1.9 µM]	·	-5%	·	·	-12%
O=C(NCc1ccc(F)cc1)c1ccc(CS(=O)(=O)Cc2ccccc2F)o1	-13%	1%	13µM*	70	-3%	-20%
[O-][n+]1cccc(CO)c1	-2%	18%	·	·	·	·
CC(=O)NCc1nnc2c3ccccc3c(-c3ccccc3)nn12	-22%	28%	-10%	·	-2%	·
CCOc1ccc(NC(=S)NC(=O)/C=C/c2ccc(OC)c(OC)c2)c([N+](=O)[O-])c1	10%	1%	-3%	6	-5%	22µM*
O=C(Nc1ccc(-c2nnc3n2CCCCC3)cc1)c1ccco1	-3%[10 µM]	-5%	?	-17	-3%	8.9µM*
O=C(Nc1ccccc1Cl)N1CCn2c(nc3ccccc32)C1	-7%	12%[9.22 µM]	-37%	-111*	-7%	-14%
CCOC(=O)CC(NC(=O)Cn1nnc(-c2ccccc2)n1)c1ccc(OC)cc1 (configuration not stated)	-1%	18%	-5%	·	5%	·
Cc1cccc(-n2ncc3c(NCc4cccs4)ncnc32)c1	-29%	11µM*	?	-6	12%	?
Cc1nn(-c2ccccc2)c2c1C(c1ccccc1)C(C#N)=C(N)O2 (configuration not stated)	-14%[10 µM]	10%	3.5µM*	5	-6%	32µM*
Cc1ccc(C)c(OCCCC(=O)Nc2nccs2)c1	-22%	15%	7%	18	3%	-15%
O=C(CSc1nc(O)cc(=O)[nH]1)C1CC1	18%	14%	?	-123*	1%	18µM*
CCN(CC)c1ccc(/C=N/Nc2ccc(C)cc2)c(O)c1	35%[10 µM]	11%	10µM*	-12	-26%	32µM*
Cc1cc(C(=O)OCC(=O)c2cccc([N+](=O)[O-])c2)c2ccccc2n1	-2%[10 µM]	2%	-2%	?	-3%	-24%
COc1cc(NS(=O)(=O)c2ccc(NC(=S)NC(=O)C3CCCC3)cc2)nc(OC)n1	-15%	0%	25µM*	?	-4%	-19%
Cc1cnc(NC(=O)COc2cccc3c2OC(C)(C)C3)s1	16%	7%	8%	-95*	0%	2%
CC(C)Cc1nnc(NC(=O)Cc2ccc([N+](=O)[O-])cc2)s1	·	-4%	?	4	3%	-3%
COc1ccccc1NC(=S)N(Cc1ccc(C)cc1)Cc1ccccn1	-35%	25µM*	?	·	-10%	·
CC(c1ccccc1)N1C(=O)c2ccc(C(=O)NCc3ccco3)cc2C1=O (configuration not stated)	14%[0.074 µM]	0%	?	18	-18%	-4%
O=C(NCCc1cccc(F)c1)/C(=C/c1cccnc1)NC(=O)c1ccccc1	10%[10 µM]	16%	5%	28	-1%	-9%
Cn1nnnc1SCC(=O)Nc1cc(C(=O)O)cc(C(=O)O)c1	15%	14%	10%	7	1%	-4%
CC(=O)OC1CC[C@@]2(C)C(CC[C@@]3(C)C2CC=C2C4CC(C)(C)CC[C@]4(C(=O)O)CC[C@@]23C)C1(C)C (some centres not stated)	17%	·	5%	·	13%	-5%
Cc1ccc(NCc2nnc(SCC(=O)c3ccccc3)n2Cc2ccco2)c(C)c1	-23%	-3%	10µM*	?	-7%	-21%
Cc1cc(C)c2c(=O)n(CC(=O)NC3CCCC3)sc2n1	33%[10 µM]	-3%[9.22 µM]	·	·	5%	·
